We go through 93 compounds from PubChem BioAssay AID435003 (Sanford-Burnham Center for Chemical Genomics, 2010).

Among all 330,000 compounds or so, about 1,700 (0.52%) were called active. Cut-off read from the data, not from the text of the source: active = inhibition above about 50%; inactive = the rest. The sample as a whole holds a higher share of actives than the screen did.

A short description of the experiment: lowers stimulated NF-kB reporter luminescence – cell-based, uHTS, TCR NF-kB activation inhibitor project, primary screen (AID 435003). The following applies: Jurkat, PMA/ionomycin-induced NF-kB luciferase reporter, at 4 µM, active compounds read high. On the technique in general: In a reporter assay the amount or activity of a reporter protein is the signal.
As usually defined, the inhibition is the relative decrease from the control value, in per cent. On to `Cc1ccc(S(=O)(=O)N(C)C2(C)CCS(=O)(=O)C2)cc1` (stereo not drawn), for which the inhibition was 7.55% (inactive).
For `COc1ccccc1-n1nnnc1SCC(=O)NC(=O)Cc1ccccc1` the value was 4.18% (inactive); for `CCCOc1ccccc1C1CC(=O)Nc2cc3c(cc21)OCO3` (stereo not drawn), 58.3% (active); for `CCCNC(=O)OC[C@H]1O[C@H](CCO/N=C/[C@@H](NS(=O)(=O)c2ccc(C)cc2)[C@H](C)/C=C/CC(=O)OC)C=C[C@@H]1Oc1ccc(OC)cc1`, 8.93% (inactive).
In the case of `CC(=O)Nc1ccc(Nc2cc(C)nc(Nc3ccc(NC(C)=O)cc3)n2)cc1`, the inhibition is -8.27% (inactive).
For `CCc1nc(Nc2ccc(NC(C)=O)cc2)c2oc3ccccc3c2n1` the value was -24.7% (inactive).
For the compound `COc1ccc(C)cc1NC(=O)C(OC(=O)c1cccc(S(=O)(=O)N(C)c2ccccc2)c1)c1ccccc1` (stereo not drawn), the inhibition was 10.1% (inactive).
In the case of `C#CCSc1nnc(-c2sc3ccccc3c2Cl)o1` it was -65.2% (inactive); in that of `CC[n+]1c(C)n(-c2ccccc2)c2ccc(NC(C)=O)cc21`, 35.7% (inactive).
For `O=C1C=C(c2ccc(Cl)cc2)C(=O)N1Nc1ccccc1` the value was 13.6% (inactive); for `Cc1cc(C)cc(NC(=O)N2CCC(NC(=O)c3ccc(F)cc3)CC2)c1`, -8.05% (inactive); for `COc1ccc(C(C)=O)cc1CSc1nc2nc(C)cc(C)n2n1`, 5.26% (inactive).
For `CCn1c(/C=C/c2ccc([N+](=O)[O-])o2)nc2ccccc2c1=O` the value was 54.7% (active); for `Cc1ccc2nsnc2c1NC(=O)c1ccccc1[N+](=O)[O-]`, 10.9% (inactive).
As for `CC(C)(C)NS(=O)(=O)NC(=O)C1=C(N2CCCC2)COC1=O`, the inhibition is -4.98% (inactive).
For `O=C(NC(=O)c1ccc(Cl)c(Cl)c1)OC1CCS(=O)(=O)C1` (stereo not drawn) the value was 2.78% (inactive); for `CCc1sc(C(=O)N2CCN(CC(=O)Nc3cccc(F)c3)CC2)cc1C`, -11.7% (inactive).
In the case of `C=CCn1c(SCC(=O)NCCCO)nc2sc3c(c2c1=O)CCC3` it was 6.01% (inactive).
On to `CCOC(=O)C1=C(C)Nc2nc3ccccc3n2C1c1cccs1` (stereo not drawn), for which the inhibition is 7.93% (inactive).
For `Cc1ccc(C)c(NS(=O)(=O)c2cc(Br)cnc2N)c1` the value was -1.35% (inactive).
Turning to `CSc1n[nH]c(=S)n1N`, the inhibition was 8.75% (inactive).
In the case of `CC[n+]1cc(C)ccc1/C=C/c1ccc(N(C)C)cc1` it was 84.4% (active).
In the case of `CCCC(=O)Nc1nc2ccc(NC(=O)c3c(F)c(F)c(OC)c(F)c3F)cc2s1` it was 57.8% (active); in that of `COc1ccc(Cc2nnc(N/N=C/c3ccccc3O)[nH]c2=O)cc1OC`, 10.5% (inactive); in that of `CC(C)c1ccc(-c2noc(C3CCCN(S(C)(=O)=O)C3)n2)cc1` (stereo not drawn), -30.6% (inactive).
In the case of `COC(=O)c1ccc(C2CC(=O)Nc3cc(OC)c(OC)cc32)cc1` (stereo not drawn) it was 8.26% (inactive).
Take `CS(=O)(=O)N1CCN(C(=O)c2cc3ccccc3oc2=O)CC1`: the inhibition is 2.45% (inactive).
For `COc1ccc(Nc2ncnc3ccc(Br)cc23)c(OC)c1` the value was 59.8% (active); for `CC(C)CC(=O)Nc1nnc(S(=O)(=O)N(C)c2ccc(Cl)cc2)s1`, 1.22% (inactive); for `CC1=Nn2c(nnc2-c2ccccc2)SC1`, -7.08% (inactive).
In the case of `N#Cc1c(NC(=O)c2ccc(N3CCOCC3)c([N+](=O)[O-])c2)sc2c1CCCC2`, the inhibition was -30% (inactive).
For `COc1ccc(C(=O)/C=C/Nc2ccccn2)cc1` the value was 50.4% (active); for `CC(C)CC[n+]1ccn(C2=C([O-])c3ccccc3C(=O)/C2=N\S(=O)(=O)c2ccccc2)c1`, 6.27% (inactive); for `COC(=O)C1=NN(c2ccccc2)C2C(=O)N(c3ccccc3OC)C(=O)C12` (stereo not drawn), 25.7% (inactive).
For `O=C(CN1C(=O)c2ccccc2S1(=O)=O)NC1CCCCC1` the value was -1.51% (inactive); for `NC(N)=N/N=C/c1ccc(OCc2ccc(Cl)cc2Cl)cc1`, 59% (active); for `Cc1cccc(C)c1NC(=O)CNC(=O)C1CCCC1`, -3.97% (inactive).
In the case of `Cc1ccc(C)c(OCC(=O)NNC(=O)C2CCC2)c1`, the inhibition is 0.404% (inactive).
For `Cc1cccc(NS(=O)(=O)c2ccc(-c3cnc(C4CC4)o3)cc2)c1` the value was 54.1% (active).
For `COc1ccccc1NC(=O)c1cc(Cl)nnc1Cl` the value was -0.0528% (inactive).
In the case of `CCCC(C(=O)NC1CCCC1)N(C(=O)Cn1nnc(-c2ccc(C)o2)n1)c1cccc(O)c1` (stereo not drawn) it was 7.15% (inactive); in that of `Cc1ccc2nc(SC(C)C(=O)NCc3ccco3)[nH]c2c1` (stereo not drawn), 7.59% (inactive).
On to `COCc1cc(C)nc(Nc2cc(C)ccc2C)c1C#N`, for which the inhibition is 6.05% (inactive).
For `COc1ccc(CC(=O)Nc2nc(-c3ccc(F)c(F)c3)cs2)cc1OC` the value was 55.3% (active); for `CN(NC(=O)c1ccccc1)c1nc2ccccc2nc1C(F)(F)F`, 40.2% (inactive).
For `Cc1ccc(-n2c(SCC(=O)NCc3ccc4c(c3)OCO4)nnc2-c2cccnc2)c(C)c1` the value was -1.23% (inactive).
For `Cc1ccc(C(=O)OCC(=O)Nc2ccc(Cl)cn2)cc1S(=O)(=O)N1CCOCC1` the value was 3.39% (inactive); for `Cc1ccc(S(=O)(=O)N2CCCCC2)cc1NC(=O)CCNC(=O)c1ccccc1`, 1.31% (inactive).
In the case of `O=C(CCC1CCN(C(=O)c2cccc(Cl)c2F)CC1)Nc1ccccc1`, the inhibition was 2.28% (inactive).
For `COCCn1cnc2c1c(=O)n(Cc1ccc(Br)cc1)c(=O)n2Cc1ccccc1` the value was 11% (inactive).
For `CCOC(=O)c1ccc(NC(=O)Cc2cccs2)cc1` the value was -42.6% (inactive); for `Cn1c(-c2ccc(C(F)(F)F)cc2)cc2onc(-c3ccccc3)c2c1=O`, -242% (inactive); for `CC1(C)CC(N2CCN(C(c3ccccc3)c3ccccc3)CC2)=CC(=[N+]2CCCCC2)C1`, 83.2% (active).
For `O=C(NCCOc1ccccc1Cl)C(=O)Nc1ccccc1` the value was -8.66% (inactive); for `Cc1cc(=O)oc2cc(OCCC[n+]3ccccc3)ccc12`, 3.92% (inactive); for `Cc1ccc(-c2cc(=O)c3ccc(F)cc3[nH]2)cc1`, 14.5% (inactive).
As for `CCN1/C(=C\c2ccc3ccccc3[n+]2CC)Sc2cc(C)ccc21`, the inhibition was 90.1% (active).
In the case of `CCOc1ccc(C2C(C(=O)NC)=C(C)Nc3nc4ccccc4n32)cc1OC` (stereo not drawn) it was 6.25% (inactive); in that of `C[C@H](CO)N1C[C@H](C)[C@@H](CN(C)C(=O)NC2CCCCC2)Oc2ccc(NC(=O)c3ccncc3)cc2C1=O`, 7.62% (inactive); in that of `CCOC(=O)c1ccc(NC(=O)Cn2cnc3cc(C)c(C)cc32)cc1`, 66.1% (active).
Consider `COc1ccc(NCc2nnc(SCc3ccccc3)n2-c2ccc(OC)cc2)cc1`, for which the inhibition is -6.88% (inactive).
For `COC(=O)C1=NNC2(c3ccc(C)cc3)C(=O)N(c3cccc(C)c3C)C(=O)C12` (stereo not drawn) the value was -13.7% (inactive); for `CCOCCCn1c(NN)nc2ccccc2c1=O`, -7.49% (inactive); for `CCCCCCCCn1c2c(c(=N)c3c1CCC3)CCCC2`, 89.5% (active).
Consider `CCN(CC)CCn1cnc2c1c(=O)[nH]c(=O)n2Cc1ccccc1`, for which the inhibition is -2.97% (inactive).
Regarding `CCN(CC)CCCNC(=O)c1cc2c(=O)[nH]c3ccc(C)cc3c2s1`, the inhibition was -1.96% (inactive).
In the case of `CC(=O)Nc1ccc(NC(=O)C2CCCN(S(=O)(=O)c3ccc(Cl)cc3)C2)cc1` (stereo not drawn) it was -4.31% (inactive); in that of `CCCCC(=O)Nc1ccc2c(c1)C(=O)NC2=O`, 7.09% (inactive); in that of `CCN(CC(=O)Nc1ccc(OC)cc1)C(=O)CSCc1ccc(C)cc1`, -16.5% (inactive).
For `CCOc1ccccc1NC(=O)Cn1nnc(C(=O)NCc2cccs2)c1N` the value was 65.8% (active); for `COc1ccc2[nH]c(C(=O)N/N=C/c3cc(OC)c(OC)c(OC)c3)cc2c1`, 17.7% (inactive).
For `CCC(C)n1[nH]c(=O)cc1N` (stereo not drawn) the value was 6.5% (inactive); for `COc1ccccc1NC(=O)C1CCCN1S(=O)(=O)c1ccc(Cl)cc1` (stereo not drawn), -8.88% (inactive).
`Cc1cccc(Nc2nc(NCCO)nc(N3CCCC3)n2)c1`: the inhibition was 5.92% (inactive).
For `COc1ccc(-c2cc(C(F)(F)F)n3nc(C(=O)N4CCOCC4)c(Cl)c3n2)cc1`, the inhibition was -15.4% (inactive).
For `COc1cc(NS(=O)(=O)c2ccc(NC(=O)c3ccc([N+](=O)[O-])cc3)cc2)ncn1`, the inhibition was 14.9% (inactive).
For the compound `CC(=O)NCC(=O)NC1CCCc2c1cnn2-c1ccccc1F` (stereo not drawn), the inhibition is -8.3% (inactive).
In the case of `COc1ccccc1-c1nnc2n1N=C(c1ccc(OC(F)F)c(OCC3CC3)c1)CS2` it was 21.8% (inactive); in that of `COc1ccccc1CNC(=O)c1cc(=O)c2ccccc2o1`, -3.35% (inactive).
In the case of `Cc1ccc(N2CCN(c3ccc([N+](=O)[O-])cn3)CC2)c(C)c1` it was 50.7% (active); in that of `CCOc1ccc(N/C=C/C(=O)c2ccccc2)cc1`, -132% (inactive); in that of `COC(=O)c1ccc(C(=O)Nc2cc(Cl)ccc2Cl)cc1NC(=O)c1ccccc1C`, -2.99% (inactive).
For `Cc1c(/C=N\NC(=O)c2cc3ccccc3o2)c2ccccc2n1C` the value was 67.3% (active); for `CC1(C)CC(CCC(=O)Nc2ccccc2Cl)C(=O)O1` (stereo not drawn), 5.25% (inactive).
Consider `Cc1ccc2c(=O)oc(N(C)C)nc2c1`, for which the inhibition was 1.31% (inactive).
For `O=C(CSc1ncnc2scc(-c3ccccc3)c12)NCc1ccc2c(c1)OCO2` the value was 1.29% (inactive); for `CC1Cc2cc(/C(O)=C3\C(=O)C(=O)N(Cc4cccnc4)C3c3ccccc3F)ccc2O1` (stereo not drawn), -14.7% (inactive).
In the case of `COc1ccc(NC(=O)/C(Cl)=C(/Cl)S(=O)Cc2ccc(C)cc2)cn1` (stereo not drawn) it was 91.6% (active); in that of `NS(=O)(=O)c1ccc(N=Cc2ccc(Br)s2)cc1`, 3.07% (inactive); in that of `COc1ccc(C(=O)N2CCN(c3ccc(C(C)=O)cc3F)CC2)cc1S(=O)(=O)NC1CC1`, -20.9% (inactive).
On to `COc1ccccc1N1CCN(C(=O)c2c(-c3c(Cl)cccc3Cl)noc2C)CC1`, for which the inhibition was -3.34% (inactive).
For `O=C(Nc1cccc(S(=O)(=O)N2CCCCC2)c1)c1cncc(Br)c1` the value was -9.4% (inactive); for `C=CCN(c1ccc(C(N)=O)cc1)S(C)(=O)=O`, -12.3% (inactive).
